Hits are enriched below; roughly 2% of the tested compounds scored in any of these assays.
M4 ag: CHRM4 agonism in calcium assay. CHO-K1 hM4/Gqi5, Fluo-8 calcium fluorescence; vehicle 0%, full acetylcholine response 100%. activation, % at 3 µM. 360,000 compounds, 0.14% hits;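 active means activation above the run mean over all test wells plus 3 SD, cut at about 32% in these data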;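 further: peak over basal fluorescence ratio per well then scaled between controls; 0% = DMSO wells and 100% = acetylcholine at EC100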
Target sequence (P08173 whole entry, looked up): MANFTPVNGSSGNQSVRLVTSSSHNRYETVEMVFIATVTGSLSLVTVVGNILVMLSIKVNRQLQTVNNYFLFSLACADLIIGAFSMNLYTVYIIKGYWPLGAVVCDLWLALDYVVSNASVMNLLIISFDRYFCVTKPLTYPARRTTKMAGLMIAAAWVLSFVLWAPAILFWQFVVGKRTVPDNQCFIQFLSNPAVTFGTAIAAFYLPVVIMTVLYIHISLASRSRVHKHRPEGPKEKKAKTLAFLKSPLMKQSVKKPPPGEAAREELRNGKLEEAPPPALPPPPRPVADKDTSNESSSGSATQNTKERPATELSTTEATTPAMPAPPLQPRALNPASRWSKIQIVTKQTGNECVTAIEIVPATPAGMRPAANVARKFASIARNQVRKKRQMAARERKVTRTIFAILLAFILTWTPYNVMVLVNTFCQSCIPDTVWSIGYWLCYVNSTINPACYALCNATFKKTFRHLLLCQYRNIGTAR
CHO-K1 Ca antag: M1 antagonist counterscreen hit in parental CHO-K1 cells | ATP-induced calcium, Fluo-8 fluorescence | inhibition, % at 3 µM | 360,000 compounds, 0.6% hits | AID 602250;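 active means inhibition above a per-plate cutoff, the plate's mean sample inhibition plus 3 SD, cut at about 24% in these data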;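 further: 0% = DMSO plus EC80 ATP and 100% = DMSO alone without ATP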
M4 antag: blocks acetylcholine activation of human M4 receptor. CHO-hM4 cells, ACh EC80, Fluo-8 calcium fluorescence. inhibition, % at 3 µM. 360,000 compounds, 0.73% hits;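 active means inhibition above its plate's cutoff, the mean inhibition of sample wells plus 3 SD, cut at about 27% in these data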;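 further: 0% = acetylcholine EC80 with DMSO and 100% = DMSO without agonist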
M1 PAM parental: nonselective activator or artifact in parental CHO-K1 calcium assay; ATP EC20, Fluo-8 calcium fluorescence; 0% at ATP EC20, 100% at ATP max; activation, % at 3 µM; 360,000 compounds, 0.02% hits; AID 602247;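 active means activation above the run cutoff, the mean activation of all test compounds plus 3 SD, cut at about 40% in these data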;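 further: peak over basal fluorescence ratio in a 140 s read after ATP addition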
CHO-K1 Ca ag: counter-screen for M1 agonists: effect in parental CHO-K1 cells | Fluo-8 calcium fluorescence; scaled to maximal ATP response, vehicle zero | activation, % at 3 µM | 360,000 compounds, 0.48% hits; in the data active means activation above about 15%;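 further: untransfected CHO-K1 host cells lacking M1 receptor as counterscreen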
M4 PAM: CHRM4 positive allosteric modulation | activation, % at 3 µM | CHO-K1 hM4/Gqi5, Fluo-8 calcium fluorescence, ACh EC20; 0% = ACh EC20, 100% = maximal ACh | P08173 | 360,000 compounds, 0.4% hits;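 active means activation above its plate's cutoff, the mean activation of sample wells plus 3 SD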
Starred values were filed as active, the others as inactive.

SMILES	M4 ag	CHO-K1 Ca antag	M4 antag	M1 PAM parental	CHO-K1 Ca ag	M4 PAM
O=C(CCn1c(=O)oc2ccccc21)Nc1cccc([N+](=O)[O-])c1	1	-2	3	-11	1	-4
S=C(Nc1ccc(Cl)cc1Cl)N1CCOCC1	1	-1	6	2	0	21*
Clc1cccc(NCc2ccccc2)n1	4	0	0	-11	0	22*
Cc1ccc(C(=O)NN2C(=O)CSC2=S)cc1	9	-8	-6	3	4	-9
S=c1[nH]nc(-c2ccncc2)n1/N=C/C=C/c1ccccc1	0	-9	-8	15	1	11
O=C1Nc2ccccc2C1Cc1ccccc1 (centres undefined)	2	-6	-6	19	2	6
N#CCCN1CCN(C(=S)c2ccc(-c3ccc(Cl)cc3)o2)CC1	1	27*	23	-6	-1	-8
CCC(C)CCN1C(N(C)C)=NC[C@@H]1C (some centres undefined)	1	-12	39*	3	0	5
Cc1ccc2c(c1)NC(=O)C(CC(=O)O)O2 (centres undefined)	1	26*	-15	-8	0	7
Cc1cccc(C=Nc2ccc3c4c(cccc24)CC3)c1O	23	25*	26	-14	15*	-12
CN(C(=O)CSc1nc(-c2ccc(C(C)(C)C)cc2)c(C#N)c(=O)[nH]1)C1CCCCC1	0	-1	-5	29	0	1
CS/C(=N\NC(N)=O)c1ccccc1	2	-3	-9	13	1	15
CCN1CCN(C(=O)c2cc(-c3ccc(Cl)s3)nc3ccccc23)CC1	27	12	12	-8	19*	-14
O=C(Nc1cccc2ccccc12)c1ccc2sc([C@H]3C[C@H](O)[C@@H](CO)O3)nc2c1	3	1	8	-10	2	-11
Cc1ccccc1C(=O)N1CCN(c2ccc(NC(=O)c3ccc4c(c3)OCCO4)cc2)CC1	26	0	4	-15	19*	-13
COc1ccc(C(CCNCc2ccc(OC(C)C)cc2)C(C)C)cc1 (centres undefined)	27	12	23	-13	9	-19
CC(NC(=O)COC(=O)Cc1ccsc1)c1ccccc1 (centres undefined)	0	2	-1	16	18*	2
O=C(N1CCCCC1)C1(S(=O)(=O)c2ccccc2)CC=CC1	1	-11	0	14	0	6
COc1cc(/C=C2\SC(=S)N(c3cccnc3)C2=O)ccc1O	8	2	13	7	18*	-23
Cc1ccc(S(=O)(=O)NC(=O)C2(C)CCN2C(=O)CC2CCCC2)nc1 (centres undefined)	1	-4	-16	5	0	5
COc1ccc(Nc2ncc(C(=O)N3CCC(C(N)=O)CC3)c3ccccc23)cc1	0	-2	5	7	0	-6
COc1ccc(CCN2CCC(CN3C(=S)NC[C@@H]3CC(C)C)CC2)cc1OC	0	-11	20	12	2	-13
COC(=O)C1CCN(S(=O)(=O)c2ccc(OC)cc2)CC1	-1	-6	5	22	3	0
NC(=S)Cc1nc(-c2ccccc2)cs1	2	32*	17	-10	2	-2
Cc1c(NC(=O)c2ccc(S(=O)(=O)N3CCOCC3)cc2)c(=O)n(-c2ccccc2)n1C	1	-16	-13	-4	1	2
SMILES	M4 ag	CHO-K1 Ca antag	M4 antag	M1 PAM parental	CHO-K1 Ca ag	M4 PAM
CC1(C)C2([N+](=O)[O-])CN(CCO)CC1([N+](=O)[O-])CN(CCO)C2	0	-9	2	12	1	-1
CCC1CCCCN1S(=O)(=O)c1ccc(NC(=O)c2ccncc2)cc1 (centres undefined)	20	12	9	-14	16*	-11
CCOC(=O)c1c(SCCN2CCCC2)n(-c2ccccc2)c(=S)n(-c2ccccc2)c1=O	1	-9	10	21	1	-5
Fc1ccc(Nc2nc(NCc3ccco3)c3ccccc3n2)cc1	13	11	18	-19	8	-41
COc1ccc(CN(C)C(=O)CCC(=O)N2CCN(S(=O)(=O)c3ccc(Cl)cc3)CC2)c(OC)c1	16	-19	-5	5	10	-2
O=C(Nc1ccccc1)Nc1cccc(C(F)(F)F)c1	16	30*	3	-11	11	-12
Cc1cc(NC(=O)COC(=O)c2cccc(S(=O)(=O)N(C)C3CCCCC3)c2)no1	3	-7	30*	-18	2	9
CC(=O)N1c2ccccc2Oc2cc3ccccc3cc21	-1	15	2	-9	0	-1
Cc1ccc(CN2C(=O)C(C)Nc3ncnc(N4CCN(c5ccccn5)CC4)c32)cc1 (centres undefined)	5	-7	6	18	0	-5
Cn1c(=S)c2[nH]c(SCCN3CCCC3)nc2n(C)c1=O	0	-8	-14	13	0	-1
CCN(CC1CCCO1)C(=O)c1cc(COc2ccccc2SC)on1 (centres undefined)	4	-7	0	8	2	-2
COc1ccc(Cn2c(CCC(=O)Nc3ccccc3OC)nc3cccnc32)cc1	2	-2	-5	21	0	-3
O=C(CN1C(=O)COc2ccccc21)NCCN1CCC(Cc2ccccc2)CC1	15	-5	28*	13	6	-30
CCS(=O)(=O)N1CCC(NC(=O)C(Cc2cccc(OC)c2OC)NC(C)=O)CC1 (centres undefined)	1	-17	-18	30	1	18*
COc1ccc2c(c1)N(C[C@H](C)CN(C)C)c1ccccc1S2	9	-3	54*	0	1	-17
Cc1cc2n(n1)C(c1ccc(O)cc1)Nc1ccccc1-2 (centres undefined)	1	14	13	-8	-1	30*
CCCCCc1c(-c2ccccc2OC)ncn1CCc1ccccc1OC	13	11	34*	7	11	-13

Source: PubChem BioAssay
